Results filed as inconclusive are left out. Activity calls are given as the source filed them. Calls come from the whole dose curve; as a rule, active = well fitted inhibition curve with a large enough effect; inconclusive = small, poorly fitted or top-dose-only effect; inactive = flat fitted curve, though single readings scatter.
Target: Phosphatidylinositol 5-phosphate 4-kinase type-2 alpha (Homo sapiens) (UniProt P48426)
Assay: qHTS for Inhibitors of PI5P4K: PI5P4K-alpha Confirmatory Assay for Probe SAR
Conditions: Purified PI5P4Kalpha, ADP-Glo luminescence, 60 min; series mostly up to 76.9 µM
Excerpt: In addition to finding PI5P, we discovered the type II phosphatidylinositol 5-phosphate 4-kinase (PI5P4K) family (alpha, beta, gamma isoforms) that catalyze the conversion of PI5P to PI(4,5)P2. Alternatively, PI(4,5)P2 can also be synthesized through phosphatidylinositol-4-phosphate (PI4P) by the type I phosphatidylinositol 4-phosphate 5-kinases (PI4P5K). These PI5P4K enzymes therefore represent one way by which cells can regulate endogenous PI5P levels and play important roles in insulin signaling and in stress responses. […] A qHTS PI5P4Kalpha ADP-Glo assay was developed to identify specific modulators of human PI5P4K, phosphatidylinositol-5-phosphate 4-kinase (Type II PIPK). This assay was screened against the MLSMR containing ~400,000 small molecules (PubChem AID 652105). The same assay was used to validate subsequent Medicinal Chemistry efforts on the active compounds and its analogs. Inhibition of the enzyme activity (signal decrease) is the desired outcome for this assay. Davis et al., PLoS One. 2013; 8(1):e54127. NIH Chemical Genomics Center [NCGC] NIH Molecular Libraries Probe Centers Network [MLPCN] MLPCN Grant: MH096575 Assay Submitter (PI): Atsuo Sasaki, Beth Israel Deaconess Medical Center
Two microliter of PI5P4Kalpha/substrate buffer (columns 1-2, 5-48) was dispensed into Greiner white solid bottom 1536-well assay plates; column 3 received only PI5P4Kalpha buffer as no substrate control; column 4 receives only substrate buffer as no PI5P4Kalpha controls. Final assay buffer consists of 0.038 M HEPES pH 7.4, 0.28 mM EGTA, 0.1 % CHAPS, and 5% DMSO (final concentration). Compounds were then transferred via Kalypsys pin tool equipped with 1536-pin array. Following addition of compound, 1 uL of ATP (5 uM final concentration) was added to initiate the reaction. ATP was diluted in an assay buffer consisting of 0.02 M HEPES pH 7.4, 60 mM MgCl2, 15 uM ATP, and 0.1% CHAPS. The plates were then incubated at room temperature for 60 minutes. ADP-Glo reagent 1 was added and plates incubated for 45 minutes. ADP-Glo reagent 2 was added and the plates were incubated for 30 minutes. The plates were transferred to a ViewLux high-throughput CCD imager (PerkinElmer) wherein single end-point measurements of luminescence were acquired using a clear filter.

Chain of Phosphatidylinositol 5-phosphate 4-kinase type-2 alpha (Homo sapiens) (P48426 whole entry, looked up): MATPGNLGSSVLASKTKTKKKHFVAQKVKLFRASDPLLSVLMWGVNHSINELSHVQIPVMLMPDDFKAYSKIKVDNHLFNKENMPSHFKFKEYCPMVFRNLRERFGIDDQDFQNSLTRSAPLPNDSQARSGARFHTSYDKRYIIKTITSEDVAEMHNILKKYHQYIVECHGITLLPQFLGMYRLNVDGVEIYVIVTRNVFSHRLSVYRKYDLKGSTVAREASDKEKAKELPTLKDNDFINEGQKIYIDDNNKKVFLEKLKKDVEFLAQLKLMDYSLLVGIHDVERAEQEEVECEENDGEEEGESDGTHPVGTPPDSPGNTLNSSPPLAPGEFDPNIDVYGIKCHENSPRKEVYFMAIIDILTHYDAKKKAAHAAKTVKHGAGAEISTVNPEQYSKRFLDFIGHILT

SMILES	Potency
O=C1Nc2ccccc2/C1=C/c1ccc[nH]1	inactive
O=C1Nc2ccccc2/C1=C\c1ccc([N+](=O)[O-])cc1	2740 nM (active)
O=C1Nc2ccccc2/C1=C\c1cc(Br)c(O)c(Br)c1	1220 nM (active)
O=C1Nc2ccccc2/C1=C/c1cc(Cl)c(O)c(Cl)c1	867 nM (active)
COc1cc(/C=C2/C(=O)Nc3ccccc32)cc(OC)c1O	30700 nM (active)
COc1cc(/C=C2\C(=O)Nc3ccccc32)ccc1O	19400 nM (active)
O=C1Nc2ccccc2/C1=C/c1cccc(C(=O)O)c1	10900 nM (active)
O=C1Nc2ccccc2/C1=C\c1ccc(O)cc1	24400 nM (active)
O=C1Nc2cccc(Cl)c2/C1=C\c1cc(Cl)c(O)c(Cl)c1	3070 nM (active)
Cc1cccc2c1NC(=O)/C2=C/c1cc(Cl)c(O)c(Cl)c1	547 nM (active)
O=C1Nc2ccccc2/C1=C\c1ccc(O)c(F)c1	2180 nM (active)
O=C1Nc2ccccc2/C1=C\c1cc(F)c(O)c(F)c1	487 nM (active)
COc1ccc(/C=C2/C(=O)Nc3ccccc32)cc1O	772 nM (active)
O=C1Nc2ccccc2C12CC2c1cc(Cl)c(O)c(Cl)c1 (centres undefined)	10900 nM (active)

From PubChem BioAssay AID743381 (National Center for Advancing Translational Sciences (NCATS), 2014)
